Experimental data: PubChem BioAssay (Tox21)
Results filed as inconclusive are left out. Active and inactive are the calls of the source. The call rests on the fitted dose curve.

Experiment: p53 small molecule agonists, cell-based qHTS assay with human liver microsomes (AID 1963577);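 further: p53 response element beta-lactamase reporter cells with liver microsomes plus NADPH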
Settings: HCT-116 p53RE-bla with human liver microsomes, ratio, 16 h; series mostly up to 66 µM; activation: at the top concentration
From the text: National Center for Advancing Translational Sciences [NCATS]
Division of Preclinical Innovation [DPI]
U.S. Environmental Protection Agency [EPA]
National Institutes of Environmental Health Sciences [NIEHS]
National Toxicology Program [NTP]
U.S. Food and Drug Administration [FDA]
p53, a tumor suppressor protein, is activated following cellular insult, including DNA damage and other cellular stresses. The activation of p53 regulates cell fate by inducing DNA repair, cell cycle arrest, apoptosis, or cellular senescence. The activation of p53, therefore, is a good indicator of DNA damage and other cellular stresses. […] The activation of the reporter gene under culture conditions can be detected by fluorescence intensity.
Tox21 Assay Protocol Summary:
The p53RE-bla cells were dispensed at 4,000cells/3ul/well in 1536-well black-clear bottom plates. After the assay plates were incubated at 37 C, 5% CO2 incubator for 5 hours, 23 nL of compounds dissolved in DMSO, positive controls or DMSO only was transferred to the assay plate. Following compound addition, 3 uL of human liver microsomes (XenoTech, Kansas City, KS) at final concentration of 0.5 mg/mL and 1uL of Beta-Nicotinamide adenine dinucleotide 2-phosphate (NADPH) at final concentration of 0.5 mg/mL were transferred to the assay plate. The plates were incubated at 37 C for 16 hours. 1 uL of LiveBLAzer detection mixture was added to each well and the plates were incubated at room temperature in the dark for 2 h.
On the % scale 0 is the no-effect control and ±100 the full control effect.

| SMILES | activation |
| --- | --- |
| Cc1ccc(C(=O)Oc2ccc(C(O)CNC(C)(C)C)cc2OC(=O)c2ccc(C)cc2)cc1 (stereo not given) | -0.978% [at 30.3 µM] (inactive) |
| CC(Oc1cc(Cl)ccc1Cl)C(=O)O (stereo not given) | -4.39% (inactive) |
| SCCCCCCCCS | -2.44% (inactive) |
| Cc1cc(C)cc([N+](=O)[O-])c1 | -2.46% (inactive) |
| CC(C)C[C@@H]1[C@H](c2ccccc2)OC(=O)N1CCCN1CCCCCC1 | 1.49% [at 30.3 µM] (inactive) |
| CN1CCC(=C2c3ccccc3CCc3sccc32)CC1 | 10% [at 30.3 µM] (inactive) |
| CN(C)CCCSc1ccccc1NC(=O)/C=C/c1ccccc1 | -5.49% [at 30.3 µM] (inactive) |
| c1ccc(C(O[C@H]2CCCN(CCc3ccc4c(c3)OCO4)C2)c2ccccc2)cc1 | -0.637% [at 30.3 µM] (inactive) |
| O=C(O)c1cccc(C(=O)O)c1C(=O)O | 2.66% (inactive) |
| CC(N)C12CC3CC(CC(C3)C1)C2 (stereo not given) | -2.17% [at 30.3 µM] (inactive) |
| O=Cc1c2ccccc2c(Cl)c2ccccc12 | 3.05% [at 30.3 µM] (inactive) |
| CC(=O)Nc1ccc(C)c(Cl)c1 | -0.665% (inactive) |
| CCc1cccc(C)c1 | -1.48% (inactive) |
| COc1ccccc1NC(=O)c1cc2ccccc2cc1O | -1.24% (inactive) |
| CCOC(=O)OCC/C(SC(=O)OCC)=C(\C)N(C=O)Cc1cnc(C)nc1N | 6.25% [at 30.3 µM] (inactive) |
| Cc1cccc(Nc2ccncc2S(=O)(=O)NC(=O)NC(C)C)c1 | -5.31% [at 30.3 µM] (inactive) |
| CCOc1ccccc1O[C@H](c1ccccc1)[C@H]1CNCCO1 | -2.25% [at 30.3 µM] (inactive) |
| CCCCCCOC(=O)CCCCC(=O)OCCCCCC | -2.87% (inactive) |
| Clc1cc(Cl)cc(Cl)c1 | -2.2% (inactive) |
| Cc1cc(=O)oc2cc(O[C@@H]3SC[C@@H](O)[C@H](O)[C@H]3O)ccc12 | -2.8% [at 30.3 µM] (inactive) |

| SMILES | activation |
| --- | --- |
| C=CCCCC | -1.62% (inactive) |
| CC12CCC(CC1=O)C2(C)C (stereo not given) | 4.73% (inactive) |
| CC(=O)CC(c1ccc([N+](=O)[O-])cc1)c1c(O)c2ccccc2oc1=O (stereo not given) | 0.0945% [at 30.3 µM] (inactive) |
| CC(C)CCCC(C)(C)O | 1.62% (inactive) |
| ICCc1ccccc1 | -9.08% (inactive) |
| COC(=O)C(c1ccccc1Cl)N1CCc2sccc2C1 (stereo not given) | 1.1% [at 30.3 µM] (inactive) |
| C#CCN[C@@H]1CCc2ccccc21 | 0.941% [at 30.3 µM] (inactive) |
| CC(=O)[C@H]1CC[C@H]2[C@@H]3C[C@H](C)C4=CC(=O)CC[C@]4(C)[C@H]3[C@@H](O)C[C@]12C | -15.3% [at 30.3 µM] (inactive) |
| COc1ccc(-c2cc(=O)c3c(O)cc(O[C@@H]4O[C@H](CO[C@@H]5O[C@@H](C)[C@H](O)[C@@H](O)[C@H]5O)[C@@H](O)[C@H](O)[C@H]4O)cc3o2)cc1O | -0.785% [at 30.3 µM] (inactive) |
| CN(C)CCC=C1c2ccccc2C=Cc2ccccc21 | -1.45% [at 30.3 µM] (inactive) |
| Cc1c(C)c2c(c(C)c1OC(=O)CCC(=O)OCCO)CC[C@@](C)(CCC[C@H](C)CCC[C@H](C)CCCC(C)C)O2 | 1.49% [at 30.3 µM] (inactive) |
| Cc1cc(OI)c(C(C)C)cc1-c1cc(C(C)C)c(OI)cc1C | 6.74% [at 30.3 µM] (inactive) |
| CCCCCCCCCCCCc1ccc(O)cc1 | -0.363% (inactive) |
| COC[C@H](c1ccc(C(F)(F)F)cc1)N1CCN(C2(C)CCN(C(=O)c3c(C)ncnc3C)CC2)C[C@H]1C | 12.3% [at 30.3 µM] (inactive) |
| OC(CCN1CCCCC1)(c1ccccc1)c1ccccc1 | 0.229% [at 30.3 µM] (inactive) |
| CCCCCCCCCCCBr | 1.63% [at 30.3 µM] (inactive) |
| CC(C)C/C=C(\C=O)c1ccccc1 | 4.85% (inactive) |
| CC(C)(C(=O)c1cccnc1)c1cccnc1 | -1.34% [at 30.3 µM] (inactive) |
| CCOC(=O)c1ccccc1 | -0.0125% (inactive) |
| Cc1cc(O)c2c(c1)C(=O)c1cccc(O)c1C2=O | -1.54% [at 30.3 µM] (inactive) |
